# Results filed as inconclusive are left out. A call without a number means that no potency is given here. Active and inactive are the calls of the source. Calls follow the shape of the dose curve; as a rule, active = well fitted cell-killing curve with a large enough effect in the repeat runs; inconclusive = weak or mixed curves, or effect the other way; inactive = flat fitted curve, though single readings scatter.
# Test: qHTS assay to identify small molecule antagonists of the constitutive androstane receptor (CAR) signaling pathway - cell viability counter screen (AID 1224837); also: nearly all actives have a fitted effect of over 45% in size
# Conditions: HepG2-CYP2B6-hCAR viability, CellTiter-Fluor, 23 h, co-treated with 50 nM CITCO; series mostly up to 92.4 µM
# Excerpt: National Center for Advancing Translational Sciences [NCATS]
# NIH Chemical Genomics Center [NCGC]
# U.S. Environmental Protection Agency [EPA]
# National Institutes of Environmental Health Sciences [NIEHS]
# National Toxicology Program [NTP]
# U.S. Food and Drug Administration [FDA]
# The constitutive androstane receptor (CAR) is a nuclear receptor which regulates multiple drug metabolizing enzymes (DMEs) and transporters. Activating CAR will generally increase the transcription and subsequent translation of CYP2B6 and CYP3A4. These two DMEs represent about 50% of the drug metabolizing potential in the body. When CAR is deactivated, the metabolizing potential in the body will decrease, subsequently increasing the toxicity in the body or lowering the therapeutic potential of a pro-drug. Recently, there have also been studies performed indicating CARs role in energy metabolism and cancer therapy. Therefore, inhibiting CARs activity could have a potential effect on diabetes and cancer. Identifying environmental toxins and compounds which modulate CAR, through the use of the Tox21 10K compound collection, will be an important step in determining the toxicity and potential therapeutic effects these factors will have on the human body. To differentiate true CAR antagonists from cytotoxic substances, the assay is multiplexed with a cell viability assay.
# Tox21 Assay Protocol Summary:
# A double-stable (hCAR and CYP2B6-2.2kb) transfected cell line, derived from human hepatoma (HepG2) cells, was utilized for the duration of the quantitative high-throughput screens. The HepG2-CYP2B6-hCAR cells were dispensed at 2500 cells/4 uL/well in 1536-well white solid bottom plates using a Multidrop Combi. After the assay plates were incubated at 37 C/5% CO2 for 4 hrs, 23 nL of compounds at 15 concentrations (from 5-48 columns) or positive control (from 1 to 4 columns) were transferred to the assay plates using a Pintool station. One uL of CITCO (final concentration = 50 nM) was added, using a Flying Reagent Dispenser, inside each well. After a 23 hr incubation period at 37 C/5% CO2, 1 uL of CellTiter-Fluor reagent was added into each well of the assay plates using a Flying Reagent Dispenser. The fluorescence intensity in the plates was then measured using a ViewLux plate reader.
row,Structure (SMILES),Potency
1,Nc1nc(N)c2nc(-c3ccccc3)c(N)nc2n1,inactive
2,Cc1ccc([N+](=O)[O-])cc1N,inactive
3,CCCCCCCCCCCC(=O)N(C)CC(=O)O,inactive
4,CC(O)CNCC(C)O (stereo not given),inactive
5,CCCCCCCCCCCCCC(=O)O,inactive
6,CCn1cc(C(=O)O)c(=O)c2cc3c(cc21)OCO3,inactive
7,CCc1cccc(CC)c1N,inactive
8,CC(C=O)Cc1ccc(C(C)(C)C)cc1 (stereo not given),inactive
9,OCC(CO)(CO)CO,inactive
10,CC(=O)OCc1ccc2c(c1)OCO2,inactive
11,Brc1ccc(Oc2ccc(Br)cc2)cc1,inactive
12,COc1ccc(N)c(OC)c1,inactive
13,COc1c2ccoc2cc2oc(=O)ccc12,inactive
14,Cc1cc(C)c(O)c(C)c1,inactive
15,O=Cc1ccc(CO)o1,inactive
16,CC(=O)OC(C)(C)C1CC=C(C)CC1 (stereo not given),inactive
17,NC(N)=S,inactive
18,CCCCCC(C)=O,inactive
19,N[C@@H](Cc1cc(I)c(Oc2ccc(O)c(I)c2)c(I)c1)C(=O)O,inactive
20,O=C(NCC1CCCCN1)c1cc(OCC(F)(F)F)ccc1OCC(F)(F)F (stereo not given),inactive

row,Structure (SMILES),Potency
1,NC(=O)c1ncn([C@@H]2O[C@H](CO)[C@@H](O)[C@H]2O)n1,inactive
2,C=C(C)CC(C)(C)C,inactive
3,CC(C)(C)NC[C@H](O)COc1nsnc1N1CCOCC1,inactive
4,O=C1C(N(CO)C(=O)NCO)N(CO)C(=O)N1CO (stereo not given),inactive
5,CC(COCC(C)OC(=O)c1ccccc1)OC(=O)c1ccccc1 (stereo not given),inactive
6,Clc1cccc(Cl)c1NC1=NCCN1,inactive
7,COc1c(Cl)ccc(Cl)c1C(=O)O,inactive
8,CCCCCCC(=O)O,inactive
9,COC(=O)OC,inactive
10,O=[N+]([O-])c1cc(C(F)(F)F)ccc1Cl,inactive
11,OCc1ccc(Cl)cc1Cl,inactive
12,NC1CCCCC1N (stereo not given),inactive
13,O=C(O)C1=NN(c2ccc(S(=O)(=O)O)cc2)C(=O)C1,inactive
14,O=C(Cl)c1ccc(C(=O)Cl)cc1,inactive
15,O=C(c1ccccc1)c1ccc(O)c(O)c1O,inactive
16,COC(=O)/C=C\C(=O)OC,inactive
17,CC1(C)[C@@H](O[C@H]2O[C@H](C(=O)O)[C@@H](O)[C@H](O)[C@H]2O[C@@H]2O[C@H](C(=O)O)[C@@H](O)[C@H](O)[C@H]2O)CC[C@]2(C)[C@H]3C(=O)C=C4[C@@H]5C[C@@](C)(C(=O)O)CC[C@]5(C)CC[C@@]4(C)[C@]3(C)CC[C@@H]12,inactive
18,COc1cc(NC(=O)CC(C)=O)c(OC)cc1Cl,inactive
19,O=C1O[C@H]([C@H](O)CO)C(O)=C1O,inactive
20,Cc1ncc(CO)c(CO)c1O,inactive

# From PubChem BioAssay (Tox21)
